Several values for one entry are separate records, joined by “and”; a condition that tells them apart may be missing. Identical values can stand only once. Records with an inconclusive call do not appear. Activity calls are given as the source filed them. Unless noted, the call rests on the fitted dose curve; in most records, active means well fitted curve in the direction sought with a large enough effect; inconclusive means small, poorly fitted or top-dose-only effect, or another doubt; inactive means no such curve, though single readings can be large; an effect the other way counts as inactive or inconclusive.
Columns and labels:
[1] = Cell Viability - SK-N-SH (AID 435; calls by dose curve;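 further: potency means the concentration at half of the fitted maximal effect; compound exposure lasted 40 h at 37 °C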); details: SK-N-SH neuroblastoma cell viability qHTS
Procedure, shortened: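 SK-N-SH human neuroblastoma cells (1500/well) were exposed to compounds in complete medium for 40 h at 37 °C, and intracellular ATP was then measured by CellTiter-Glo luminescence. AC50 was taken from Hill fits, normalized to DMSO and 100 uM tamoxifen.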

[2] = Cell Viability - LYMP2-001 (AID 921); details: LYMP2-001 lymphoblastoid cell viability; series mostly up to 92.2 µM;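 further: 0% = DMSO only and full inhibition = tetraoctylammonium bromide control wells; nearly all actives have a fitted effect of over 70% in size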
Procedure, shortened: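 Human lymphoblastoid cells (Coriell), 2500 per well, were preincubated 5 hr at 37 C, then exposed to compounds in complete medium for 24 hr at 37 C. Cellular ATP was read by CellTiter-Glo luminescence; AC50 from Hill fits of concentration-response data.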

[3] = Cell Viability - LYMP2-014 (AID 983); details: LYMP2-014 lymphoblastoid cells, viability qHTS; series mostly up to 92.2 µM;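 further: plate controls were DMSO only for no effect and 92 µM tetraoctylammonium bromide for full effect; nearly all actives have a fitted effect of over 50% in size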
Procedure, shortened: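 2500 cells/well, 5 hr 37 C; cpd 24 hr 37 C, complete medium; CellTiter-Glo 30 min RT, luminescence; ATP loss = toxicity; AC50 via Hill eqn; tetraoctylammonium bromide positive control.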

[4] = Cell Viability - LYMP2-020 (AID 986); details: series mostly up to 92.2 µM;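 further: plate controls were DMSO only for no effect and tetraoctylammonium bromide at 92 µM for full effect; nearly all actives have a fitted effect of over 55% in size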
Procedure, shortened: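 qHTS, 2500 cells/well; 5 hr then 24 hr compound exposure, 37 C; CellTiter-Glo luminescence after 30 min RT; ATP decrease taken as cytotoxicity; AC50 via Hill equation; tetraoctylammonium bromide positive control.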

[5] = Cell Viability - LYMP1-002 - Assay at 24 hr (AID 993); details: LYMP1-002 lymphoblastoid cells viability; series mostly up to 92.2 µM; further: on the % scale 0 is the no-effect control and ±100 the full control effect
Procedure, shortened: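 CellTiter-Glo luminescence (intracellular ATP) after 24 h compound exposure, 37 C, in LYMP1-002 human lymphoblastoid cells; decreased ATP taken as cytotoxicity. AC50 from standard Hill fit of concentration-response curves.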

[6] = molecular target: Peroxisome proliferator-activated receptor gamma (Homo sapiens) (UniProt P37231); test: qHTS assay for small molecule antagonists of peroxisome proliferator-activated receptor gamma signaling (AID 588537; active means well fitted inhibition curve with a large enough effect in the signal ratio, with a control signal flat, not every such curve was filed as active; the % refers to the signal ratio;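 further: reporter cells co-stimulated with 50 nM rosiglitazone agonist during compound treatment; % of control where 0% means no effect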); details: HEK293 PPARg-UAS-bla, beta-lactamase ratio, antagonist mode; series mostly up to 76.8 µM
Procedure, shortened: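 Cell-based beta-lactamase assay; GW9662 served as the antagonist control. Stimulation used rosiglitazone, final 50 nM, 16 h, 37 C.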

[7] = molecular target: Phospholipid hydroperoxide glutathione peroxidase GPX4 (Homo sapiens) (UniProt P36969); test: Primary qHTS Assay for Inhibitors of Recombinant Selenoprotein Glutathione Peroxidase 4 (GPX4) (AID 1845192); details: recombinant GPX4, GR-coupled NADPH fluorescence, 15 min; series mostly up to 50 µM; further: nearly all actives have a fitted effect of over 65% in size; further: potency means the concentration at half of the fitted maximal effect
Procedure, shortened: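 NADPH consumption followed by fluorescence at 340/450 nm, t=0 and after 15 min at room temperature. Reaction started with cumene hydroperoxide (0.5 mM final) after 30 min compound–GPX4 preincubation; final 200 nM GPX4, 100 nM GR, 1 mM GSH, 0.5 mM NADPH.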

[8] = molecular target: Glutathione peroxidase 1 (Homo sapiens) (UniProt P07203); test: Primary qHTS Assay for Inhibitors of Recombinant Selenoprotein Glutathione Peroxidase 1 (GPX1) (AID 1845191); details: recombinant GPX1, GR-coupled NADPH fluorescence, 15 min; series mostly up to 48.8 µM; further: nearly all actives have a fitted effect of over 65% in size; further: potency means the concentration at half of the fitted maximal effect; on activity, negative = inhibition: on the % scale 0 is the no-effect control and ±100 the full control effect
Procedure, shortened: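 NADPH consumption tracked by fluorescence at 340/450 nm between t=0 and t=15 min, room temperature. Final mix: 10 nM GPX1, 100 nM glutathione reductase, 1 mM GSH, 0.5 mM NADPH, 0.5 mM cumene hydroperoxide, 0.01% BSA; 30 min compound–enzyme preincubation.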

[9] = molecular target: Glucocorticoid receptor (Homo sapiens) (UniProt P04150); test: qHTS assay for small molecule antagonists of glucocorticoid receptor signaling (AID 588533; active means well fitted inhibition curve with a large enough effect in the signal ratio, with a control signal flat, not every such curve was filed as active; the % refers to the signal ratio;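 further: cells stimulated with 2 nM dexamethasone as agonist; on the % scale 0 is the no-effect control and ±100 the full control effect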); details: HeLa MMTV-bla, GRE beta-lactamase ratio, antagonist mode, 18 h; series mostly up to 76.8 µM
Procedure, shortened: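 Antagonist-mode qHTS: compound titrations added to GRE-bla HeLa cells, then dexamethasone 2 nM final; 18 h, 37 C. CCF4 FRET fluorescence normalized to dexamethasone and DMSO; IC50 from Hill fit.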

[10] = qHTS assay for small molecule antagonists of peroxisome proliferator-activated receptor delta signaling (AID 588535; active means well fitted inhibition curve with a large enough effect in the signal ratio, with a control signal flat, not every such curve was filed as active; the % refers to the signal ratio;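 on max response: cells co-treated with a PPAR-delta agonist as stimulator during compound exposure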); details: HEK293T PPARd-UAS-bla, beta-lactamase FRET ratio, 18 h; 460 nm channel
Procedure, shortened: (§1)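 Antagonist-mode qHTS using GeneBLAzer PPAR-delta-UAS-bla HEK293T cells; compound exposure 18 hrs at 37 C over a titration. Ratiometric CCF4 fluorescence at 460/530 nm; concentration-response points fitted to the Hill equation.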

[11] = molecular target: Peroxisome proliferator-activated receptor delta (Homo sapiens) (UniProt Q03181); test: as above; details: HEK293T PPARd-UAS-bla, beta-lactamase FRET ratio, 18 h; series mostly up to 76.7 µM
Procedure, shortened: as §1

[12] = qHTS assay for small molecule agonists of the antioxidant response element (ARE) signaling pathway (AID 651741; active means well fitted activation curve with a large enough effect in the signal ratio; the % refers to the signal ratio; further: % of control where 0% means no effect); details: HepG2 ARE-bla reporter, beta-lactamase FRET ratio, 16 h; series mostly up to 96 µM
Procedure, shortened: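 Agonist activity is measured as ARE-driven beta-lactamase expression in a stable HepG2 reporter line, using 16 h compound treatment at 37 C and a FRET substrate fluorescence readout after 2 h.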

[13] = qHTS assay for cell viability of HEK293 cells (AID 743288); details: ATP luminescence (CellTiter-Glo), 18 h; max response: stronger effect = lower value; further: on the % scale 0 is the no-effect control and ±100 the full control effect; nearly all actives have a fitted effect of over 50% in size
Procedure, shortened: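 After 18 h compound exposure at 37 C, parental HEK293 cells (2,000/well) are lysed with CellTiter-Glo and luminescence is read following 30 min at room temperature.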

[14] = Cellular Toxicity (caspase-3) BJ (AID 658); details: BJ fibroblasts, luminescence, normalized: DMSO 0%, staurosporine 100%; series mostly up to 91.7 µM;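 further: cells exposed to compound for 16 hours; 0% = DMSO basal and 100% = 10 µM staurosporine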
Procedure, shortened: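 Caspase-Glo 3/7 luminescence, read 1 hr after reagent at room temperature, in normal BJ fibroblasts exposed 16 hours at 37 °C. AC50 values from Hill-equation concentration-response, scaled between DMSO basal and 10 uM staurosporine as 100%.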

[15] = Cell Viability - LYMP2-005 (AID 967); details: LYMP2-005 lymphoblastoid cell viability; series mostly up to 92.2 µM;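 further: plate controls were DMSO only for no effect and 92 µM tetraoctylammonium bromide control for full effect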
Procedure, shortened: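 CellTiter-Glo luminescence (cellular ATP) read-out; LYMP2-005 lymphoblastoid cells, 2500/well, 5 h pre-incubation, then 24 h compound exposure at 37 C in complete medium. Tetraoctylammonium bromide positive control; AC50 by standard Hill fit.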

[16] = qHTS assay for small molecule activators of the nuclear factor-kappa B (NF-kB) signaling pathway (AID 651749; active means well fitted activation curve with a large enough effect in the signal ratio; the % refers to the signal ratio; further: % of control where 0% means no effect); details: NF-kB-bla ME-180 cells, beta-lactamase FRET ratio, 16 h; stronger effect = higher value
Procedure, shortened: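 FRET-based beta-lactamase detection in ME-180 cells reports NF-kB response-element-driven transcription following overnight (16 hr) compound treatment.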

[17] = qHTS assay to identify small molecules that stimulate interleukin-8 (IL-8) secretion (AID 651758; active means well fitted activation curve with a large enough effect in the signal ratio; the % refers to the signal ratio; further: potency means the concentration at half of the fitted maximal effect; on activation: 0% is about no effect); details: HTRF ratio (665/615); series mostly up to 92.2 µM
Procedure, shortened: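 Secreted IL-8 measured homogeneously by TR-FRET (two labelled anti-IL-8 antibodies, 1-3 h at room temperature) after a 16 h, 37 C compound treatment of THP-1 cells at 2000 cells/well.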

[18] = Cell Viability - LYMP2-023 (AID 975); details: LYMP2-023 lymphoblastoid cell viability; series mostly up to 92.2 µM;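 further: cellular ATP measured by luciferase luminescence as viability proxy; plate controls were DMSO only for no effect and 92 µM tetraoctylammonium bromide control for full effect; nearly all actives have a fitted effect of over 55% in size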
Procedure, shortened: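 CellTiter-Glo luminescence after 30 min at room temperature; decrease in intracellular ATP reflects toxicity. Cells: human lymphoblastoid line, 2500/well, 24 hr compound exposure at 37 C. AC50 fitted to standard Hill equation from concentration-response.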

[19] = molecular target: Bile acid receptor (Homo sapiens) (UniProt Q96RI1); test: qHTS assay for small molecule antagonists of farnesoid X receptor signaling (AID 588526; calls by dose curve; further: on the % scale 0 is the no-effect control and ±100 the full control effect); details: HEK293T FXR-UAS-bla, beta-lactamase ratio, antagonist mode; series mostly up to 76.7 µM
Procedure, shortened: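 Beta-lactamase reporter antagonist mode: HEK293T FXR-UAS-bla cells, titrated compound, CDCA stimulation, 16 h 37 C, CCF4 dye 2 h RT. Data normalized to CDCA 50 uM and DMSO; Hill-fit IC50.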

[20] = qHTS profiling for inhibitors of Plasmodium falciparum proliferation (AID 504749); further: potency means the concentration at half of the fitted maximal effect;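 on activity, negative = inhibition: 0% = DMSO vehicle and full inhibition = artemisinin control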; on all read-outs here: nearly all actives have a fitted effect of over 60% in size; details: P. falciparum in erythrocytes, SYBR Green DNA, 72 h; for activity, negative = inhibition: at 28.7 µM (top of the series)
Procedure, shortened: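 In a 72 h erythrocytic culture (37 C, humidified, 5% CO2) at 2.5% hematocrit and 0.3% starting parasitemia, compounds were tested; SYBR Green I in detergent lysis buffer stained parasite DNA overnight.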

Sequence of Glutathione peroxidase 1 (Homo sapiens) (P07203 whole entry, looked up): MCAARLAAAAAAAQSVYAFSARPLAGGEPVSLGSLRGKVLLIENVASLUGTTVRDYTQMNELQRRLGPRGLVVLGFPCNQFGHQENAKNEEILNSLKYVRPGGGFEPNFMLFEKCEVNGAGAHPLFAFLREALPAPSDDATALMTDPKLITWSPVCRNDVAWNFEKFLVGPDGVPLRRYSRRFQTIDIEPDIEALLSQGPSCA
Sequence of Peroxisome proliferator-activated receptor delta (Homo sapiens) (Q03181 whole entry, looked up): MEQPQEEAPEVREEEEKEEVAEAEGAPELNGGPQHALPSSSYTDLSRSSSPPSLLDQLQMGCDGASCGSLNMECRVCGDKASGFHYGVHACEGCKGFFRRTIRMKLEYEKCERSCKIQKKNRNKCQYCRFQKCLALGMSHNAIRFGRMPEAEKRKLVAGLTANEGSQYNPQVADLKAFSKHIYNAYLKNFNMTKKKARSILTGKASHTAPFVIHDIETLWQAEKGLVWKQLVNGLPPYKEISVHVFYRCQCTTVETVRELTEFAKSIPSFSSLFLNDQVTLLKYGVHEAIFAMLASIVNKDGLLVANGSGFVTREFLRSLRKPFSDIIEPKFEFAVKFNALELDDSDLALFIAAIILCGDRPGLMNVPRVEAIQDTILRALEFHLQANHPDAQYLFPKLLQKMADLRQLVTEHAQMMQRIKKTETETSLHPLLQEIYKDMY
Sequence of Glucocorticoid receptor (Homo sapiens) (P04150 whole entry, looked up): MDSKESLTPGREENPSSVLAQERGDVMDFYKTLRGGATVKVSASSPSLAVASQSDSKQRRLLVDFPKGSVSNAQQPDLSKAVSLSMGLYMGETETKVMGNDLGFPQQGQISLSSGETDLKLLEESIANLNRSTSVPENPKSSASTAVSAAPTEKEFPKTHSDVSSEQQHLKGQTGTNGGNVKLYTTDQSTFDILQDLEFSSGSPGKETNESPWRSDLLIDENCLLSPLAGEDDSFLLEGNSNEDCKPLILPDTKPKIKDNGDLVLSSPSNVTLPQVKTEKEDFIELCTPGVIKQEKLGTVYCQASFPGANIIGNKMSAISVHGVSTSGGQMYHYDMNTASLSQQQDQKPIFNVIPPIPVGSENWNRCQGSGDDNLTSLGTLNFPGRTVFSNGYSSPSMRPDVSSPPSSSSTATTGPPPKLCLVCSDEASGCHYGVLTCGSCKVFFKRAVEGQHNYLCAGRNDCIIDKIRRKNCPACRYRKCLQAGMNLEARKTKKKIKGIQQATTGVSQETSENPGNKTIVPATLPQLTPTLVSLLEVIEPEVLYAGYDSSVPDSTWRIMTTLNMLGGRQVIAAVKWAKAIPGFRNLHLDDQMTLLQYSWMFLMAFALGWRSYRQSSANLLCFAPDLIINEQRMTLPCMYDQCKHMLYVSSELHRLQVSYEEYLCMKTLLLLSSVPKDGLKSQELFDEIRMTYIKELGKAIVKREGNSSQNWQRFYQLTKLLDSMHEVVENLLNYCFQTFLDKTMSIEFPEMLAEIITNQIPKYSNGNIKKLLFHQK
Sequence of Bile acid receptor (Homo sapiens) (Q96RI1 whole entry, looked up): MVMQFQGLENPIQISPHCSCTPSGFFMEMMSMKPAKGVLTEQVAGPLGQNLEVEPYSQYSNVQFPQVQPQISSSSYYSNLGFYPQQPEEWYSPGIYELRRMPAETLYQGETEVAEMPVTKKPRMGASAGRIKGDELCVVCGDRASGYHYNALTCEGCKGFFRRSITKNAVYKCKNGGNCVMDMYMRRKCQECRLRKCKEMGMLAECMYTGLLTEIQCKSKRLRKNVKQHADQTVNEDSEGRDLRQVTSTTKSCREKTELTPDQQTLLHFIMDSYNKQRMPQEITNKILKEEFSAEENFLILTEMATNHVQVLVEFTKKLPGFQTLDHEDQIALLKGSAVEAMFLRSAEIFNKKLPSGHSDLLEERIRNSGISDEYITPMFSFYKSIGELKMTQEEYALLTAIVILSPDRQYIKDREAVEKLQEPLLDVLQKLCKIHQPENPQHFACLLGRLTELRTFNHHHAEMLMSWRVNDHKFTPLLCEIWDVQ
Sequence of Peroxisome proliferator-activated receptor gamma (Homo sapiens) (P37231 whole entry, looked up): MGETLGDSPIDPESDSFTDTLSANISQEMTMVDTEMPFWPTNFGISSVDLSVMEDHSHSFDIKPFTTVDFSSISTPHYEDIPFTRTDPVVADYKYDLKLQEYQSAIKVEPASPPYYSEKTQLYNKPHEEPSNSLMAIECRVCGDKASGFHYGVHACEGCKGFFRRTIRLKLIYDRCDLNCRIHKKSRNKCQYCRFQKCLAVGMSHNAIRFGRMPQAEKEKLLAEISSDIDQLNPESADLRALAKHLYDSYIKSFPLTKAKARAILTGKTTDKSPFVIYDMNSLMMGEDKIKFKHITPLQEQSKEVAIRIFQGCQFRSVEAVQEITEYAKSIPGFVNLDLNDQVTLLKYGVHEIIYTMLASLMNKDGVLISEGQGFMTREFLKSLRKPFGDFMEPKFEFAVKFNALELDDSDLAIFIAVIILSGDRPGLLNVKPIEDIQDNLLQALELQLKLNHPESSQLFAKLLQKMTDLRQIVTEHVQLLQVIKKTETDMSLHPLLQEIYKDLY
Sequence of Phospholipid hydroperoxide glutathione peroxidase GPX4 (Homo sapiens) (P36969 whole entry, looked up): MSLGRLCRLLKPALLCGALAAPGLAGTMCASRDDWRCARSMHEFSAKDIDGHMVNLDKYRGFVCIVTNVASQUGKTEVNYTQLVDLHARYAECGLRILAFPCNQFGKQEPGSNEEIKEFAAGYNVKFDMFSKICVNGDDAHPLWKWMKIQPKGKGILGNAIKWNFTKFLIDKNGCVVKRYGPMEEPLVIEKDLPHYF

COc1c2ccoc2cc2oc(=O)ccc12
inactive: Potency [1] > 92 µM | Potency [2] | Potency [3] | Potency [4] | Potency [5] | outcome [6]

Cn1nnnc1SCC1=C(C(=O)O)N2C(=O)[C@H](NC(=O)C(O)c3ccccc3)C2SC1 (stereo partly specified)
active: Potency [7] 8.91 µM

COc1cc(/C=C/C(=O)N2CCC=CC2=O)cc(OC)c1OC
inactive: Potency [8]

CCCCCCCCCCCCCCC1CO1 (stereo unspecified)
inactive: Potency [1] > 92 µM | Potency [2] | Potency [4] | Potency [9] | Potency [11] | outcome [6] | Potency [12] | max response [13] -3.91% and -17.2%
14.3%: max response [10]

CC(=O)OCC1=C(C(=O)O)N2C(=O)[C@@H](NC(=O)CC#N)[C@H]2SC1
inactive: Potency [7]

CC(C)(C)NC(=O)[C@@H]1C[C@@H]2CCCC[C@H]2CN1C[C@@H](O)[C@H](Cc1ccccc1)NC(=O)[C@H](CC(N)=O)NC(=O)c1ccc2ccccc2n1
inactive: Potency [7]

CC(O)C(CO)NC(=O)C1CSSCC(NC(=O)C(N)Cc2ccccc2)C(=O)NC(Cc2ccccc2)C(=O)NC(Cc2c[nH]c3ccccc23)C(=O)NC(CCCCN)C(=O)NC(C(C)O)C(=O)N1 (stereo unspecified)
active: Potency [7] 12.6 µM

CC/C=C(\C(=O)N[C@H]1C(=O)N2C(C(=O)OCOC(=O)C(C)(C)C)=C(COC(N)=O)CS[C@H]12)c1csc(N)n1
active: Potency [8] 6.26 µM

CCCN(CCC)C(=O)SCC
inactive: Potency [1] > 92 µM | outcome [14] | Potency [9] | outcome [6] | Potency [12]

ClCCCl
inactive: Potency [1] > 92 µM | outcome [14] | Potency [2] | Potency [15] | Potency [3] | Potency [9] | Potency [11] | outcome [6] | Potency [12] | activation [16] -0.0783% and -1.06% and -1.29% | Potency [17]
-25.6% and 21.1%: max response [10]

NCCC[C@H](NC(=O)[C@@H]1CCCN1C(=O)[C@@H]1CSSC[C@H](N)C(=O)N[C@@H](Cc2ccc(O)cc2)C(=O)N[C@@H](Cc2ccccc2)C(=O)N[C@@H](CCC(N)=O)C(=O)N[C@@H](CC(N)=O)C(=O)N1)C(=O)NCC(N)=O
active: Potency [7] 25.1 µM

CN1CC[C@H](CN2c3ccccc3Sc3ccccc32)C1
inactive: Potency [7]

C/C=C\c1ccc(OC)cc1
-7.78%: max response [10]
inactive: Potency [18] | Potency [3] | outcome [19] | Potency [11] | outcome [6] | activation [16] -0.604% | Potency [17] | activity, negative = inhibition ([20]; parasite line A) -0.333% | activity, negative = inhibition ([20]; parasite line B) -2.16%

c1ccccc1
inactive: Potency [1] > 92 µM | outcome [14] | Potency [18] | outcome [19] | Potency [9] | outcome [6] | Potency [12] | activation [16] -0.601% [middle of 4 runs] | Potency [17] | max response [13] 0.515% [middle of 4 runs]

C1OCOCO1
2.46%: max response [10]
inactive: Potency [2] | Potency [5] | outcome [19] | Potency [9] | Potency [11] | Potency [12] | activation [16] -1.91% | activity, negative = inhibition ([20]; parasite line A) -0.0178% | activity, negative = inhibition ([20]; parasite line B) 3.44%
active: Potency [17] 66.8 µM

CC(C)=CCCC(C)CCO (stereo unspecified)
6.53% and 29.8%: max response [10]
inactive: Potency [1] > 92 µM | outcome [14] | Potency [18] | Potency [9] | Potency [11] | outcome [6] | Potency [12] | activation [16] 0.223% and -0.597%

CC(C)(CO)C(O)C(=O)NCCCC(=O)O (stereo unspecified)
active: Potency ([20]; parasite line A) 0.0141 µM
inactive: Potency [8]

C[C@@H](O)[C@H]1C(=O)N2C(C(=O)O)=C(S[C@@H]3CN[C@H](C(=O)Nc4cccc(C(=O)O)c4)C3)[C@H](C)[C@H]12
inactive: Potency [7]

CN(C)CCCCCCN(C)C
53.3%: max response [10]
inactive: outcome [14] | Potency [2] | Potency [18] | Potency [4] | outcome [19] | Potency [9] | Potency [11] | Potency [12] | activity, negative = inhibition ([20]; parasite line A) 13.6% | activity, negative = inhibition ([20]; parasite line B) -6.83%

CC1=CC(C)(C)Nc2ccccc21
inactive: Potency [1] > 92 µM | outcome [14] | Potency [2] | Potency [18] | Potency [3] | Potency [11] | outcome [6] | Potency [17]
34.8% and 1.74%: max response [10]

O=C(O)c1ccc(O)cc1O
43.1%: max response [10]
inactive: Potency [1] > 92 µM | outcome [14] | Potency [18] | Potency [3] | outcome [19] | Potency [9] | Potency [11] | outcome [6] | Potency [12] | activation [16] 0.834% and -0.343% | Potency [17] | max response [13] -11.1% and 9.9%

— PubChem BioAssay (NCATS)
